Assay results taken from paper PMC4336329 (PLoS ONE, 2015).
Hit rate of the full screen: of about 310,000 compounds, about 14,000 (4.5%) showed an effect of 50% or more. Effects have a minus sign here. The sample holds strong results, similar compounds and a random draw of the others, so the mix is not that of the screen.

These compounds were tested against human ether-à-go-go-related gene (hERG) potassium channel (human, UniProt Q12809) (assay: primary screen, population patch clamp on CHO cells stably expressing hERG; higher = less effect of the substance).
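Also: peak tail current of the secondary pulse compared with the same well before compound.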

Chain of human ether-à-go-go-related gene (hERG) potassium channel (Q12809 whole entry, looked up): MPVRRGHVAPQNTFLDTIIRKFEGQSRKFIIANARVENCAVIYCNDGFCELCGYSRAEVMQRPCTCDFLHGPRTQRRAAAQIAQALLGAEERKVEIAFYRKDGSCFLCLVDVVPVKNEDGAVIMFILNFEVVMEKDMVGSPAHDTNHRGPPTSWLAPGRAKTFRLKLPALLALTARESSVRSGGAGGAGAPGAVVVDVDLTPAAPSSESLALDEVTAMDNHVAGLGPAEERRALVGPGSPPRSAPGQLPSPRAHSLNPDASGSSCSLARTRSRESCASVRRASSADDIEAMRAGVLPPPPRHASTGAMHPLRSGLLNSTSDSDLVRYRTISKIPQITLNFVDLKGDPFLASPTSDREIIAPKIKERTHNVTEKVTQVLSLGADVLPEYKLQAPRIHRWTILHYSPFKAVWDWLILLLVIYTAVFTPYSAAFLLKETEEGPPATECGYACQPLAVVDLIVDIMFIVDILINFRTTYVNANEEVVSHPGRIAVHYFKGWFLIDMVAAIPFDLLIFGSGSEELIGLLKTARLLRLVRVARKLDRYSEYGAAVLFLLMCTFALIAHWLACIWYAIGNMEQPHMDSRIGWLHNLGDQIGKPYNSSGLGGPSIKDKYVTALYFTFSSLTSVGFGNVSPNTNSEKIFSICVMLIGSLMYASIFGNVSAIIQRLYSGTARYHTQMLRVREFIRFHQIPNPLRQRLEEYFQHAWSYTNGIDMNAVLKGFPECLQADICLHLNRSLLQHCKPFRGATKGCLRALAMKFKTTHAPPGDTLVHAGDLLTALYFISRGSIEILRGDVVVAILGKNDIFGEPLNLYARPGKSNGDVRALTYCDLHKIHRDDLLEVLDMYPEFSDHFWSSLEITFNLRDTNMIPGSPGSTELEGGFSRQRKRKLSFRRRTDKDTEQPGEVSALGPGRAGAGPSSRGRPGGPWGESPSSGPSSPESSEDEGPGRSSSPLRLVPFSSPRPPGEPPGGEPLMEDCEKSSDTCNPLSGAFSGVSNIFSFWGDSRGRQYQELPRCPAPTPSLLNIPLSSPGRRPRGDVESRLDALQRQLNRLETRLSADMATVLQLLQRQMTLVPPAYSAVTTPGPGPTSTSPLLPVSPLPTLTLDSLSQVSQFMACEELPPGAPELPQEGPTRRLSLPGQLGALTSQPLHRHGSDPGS

SMILES	hERG current change (%, negative = inhibition) at 10uM [%]
COC(=O)c1ccc(/C=C2\Oc3ccccc3NC2=O)cc1	15.5
COc1cccc(CNC(=O)C23CN(Cc4ccccc4)CC2C(c2ccc([N+](=O)[O-])cc2)=NO3)c1 (centres unmarked)	-52.1
Cc1cccc(C(=O)NN2C(=O)C3C(c4ccccc4)C=CC(c4ccccc4)C3C2=O)c1 (centres unmarked)	3.83
CC(=O)Nc1ccc(/C=N/N2C(=O)NC(C)(c3ccc(OC(F)F)cc3)C2=O)cc1 (centres unmarked)	-10.5
COc1ccc(OCC(O)CNC(=O)/C=C/c2cccc([N+](=O)[O-])c2)cc1 (centres unmarked)	17.6
CCN1C(=O)C(CC(=O)Nc2ccc(OC)cc2)N(CCN2CCOCC2)C1=S (centres unmarked)	-4.13
CSc1nc2c(c(=O)[nH]1)C(c1ccccc1Cl)CC(=O)N2 (centres unmarked)	12.8
COC(=O)C1=C(C)Nc2ncnn2C1c1ccco1 (centres unmarked)	6.44
C=CC(C)(C)O[C@@H]1O[C@H](CO)[C@@H](O)[C@H](O)[C@H]1O	40.6
Cc1ccc[n+](CC(=O)Nc2ccc(C)c(C)c2)c1.[Cl-]	10.4
COc1ccccc1C(=O)Nc1cc2c(cc1C(=O)O)OCCCO2	-2.13
COc1ccc(S(=O)(=O)N(CC(=O)N2CCOCC2)c2ccc(F)cc2)cc1OC	10.7
O=C(c1ccc(Cl)c(Cl)c1)N1CCC(=O)N(C(CO)Cc2ccccc2)CC1 (centres unmarked)	5.42
Clc1ccc(-c2cn(-c3ccccc3)c3[n+]2CCS3)cc1.[Br-]	-59.4
COc1cc2cc(C(C)(C)O)oc(=O)c2cc1OC	13
C=CCn1c(SCc2ccc(C(=O)Nc3ccccc3)cc2)nnc1-c1ccccc1	-5.06
CC1CCN(CCCCOc2ccccc2[N+](=O)[O-])CC1.O=C(O)C(=O)O	-26.3
COc1ccc(CC2(CO)CCN(Cc3cnn(-c4ccccc4)c3)CC2)cc1	-77.6
O=C(CCCc1ccccc1)N1CCN(c2ccc([N+](=O)[O-])cc2)CC1	-64.7
CCn1c(COc2ccc(=O)n(-c3ccccc3)n2)nnc1SC	2.39
OC(COc1ccc(Cl)cc1Cl)Cn1ccnc1 (centres unmarked)	9.67
COc1cccc(-c2ccc(NC(=O)C3CCCN(Cc4nccn4C)C3)cc2)c1 (centres unmarked)	-31.8
Cc1ccc(S(=O)(=O)c2cc3c(=O)n4ccccc4nc3n(C3CCCC3)c2=N)cc1	6.01
CCc1cccc(OCCCn2ccnc2)c1.O=C(O)C(=O)O	-25.7
Clc1ccc(-c2cn(-c3ccc(Cl)cc3)c3[n+]2CCCCC3)cc1.[Br-]	-52.7
COc1ccc(OCC(=O)NCCCN2CCOCC2)cc1	10.7
Br.CCCCCCCC1CC(CSC(=N)N)OC1=O (centres unmarked)	-44.2
Nc1nc(NCCCN2CCOCC2)nc(Nc2ccc(F)cc2)c1[N+](=O)[O-]	-58.6
O=C1Cc2cc(NS(=O)(=O)c3cc(F)ccc3F)cc3c2N1CCC3	-2.87
